Source: PubChem
A selection: hits, their analogues and other compounds. The true share with any hit is near 5.7%.
ATXN2 expr inh – inhibitors of ATXN2 expression; HEK-293 ATXN2-luciferase reporter, luminescence, 24 h; Potency, µM (doses to about 57 µM), inactives show top-dose activity change, negative = inhibition, actives largely listed as inhibitors; 360,000 tested, 0.72% active; further: potency means the concentration at half of the fitted maximal effect; on the % scale 0 is the no-effect control and ±100 the full control effect; nearly all actives have a fitted effect of over 55% in size
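qHTS (up to 57 uM final) was run with 24 h compound exposure of reporter cells at 37 °C. Each well was multiplexed: SteadyGlo luminescence measured ATXN2-luciferase expression after a fluorogenic Gly-Phe-AFC viability readout (25 uM final).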
IL-1B inflam inh – inhibitors of inflammasome signaling (IL-1 beta secretion); THP-1 LPS/ATP IL-1B secretion, AlphaLISA, 16 h; hits give low values; activity change, % at 57.5 µM; 360,000 tested, 4.7% active; in the data active means activity change below about -50%; inconclusive means mostly about -30% to -49%; further: on the % scale 0 is the no-effect control and ±100 the full control effect
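THP-1 cells pretreated 1 hr with compounds (up to 57.5 uM final), then stimulated with LPS (250 ng/mL final) plus ATP (1.25 mM final); secreted IL-1B measured by AlphaLISA after 16 hr, decreased signal indicating inhibition.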
HepG2 tox – counter-screen for TGF-b inhibitors: cytotoxicity in HepG2 cells | HepG2 CAGA-GFP viability, ATP luminescence, 18 h | Potency, µM (doses to about 46.1 µM), inactives show top-dose activity change, negative = cytotoxicity, actives largely listed as cytotoxic | 410,000 tested, 0.76% active; further: potency means the concentration at half of the fitted maximal effect
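CellTiter-Glo luminescence gave cytotoxicity after 18 hours at 37 degrees C. The cells were HepG2 CAGA-GFP in 1% FBS DMEM, stimulated with 500 pg/mL TGF-beta after compound addition. %Activity was normalised to no-cell wells (complete cell-killing) and DMSO (no toxicity), and curves were fitted and classified.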
TGFb SMAD3 inh – blocks TGF-b signaling. HepG2 CAGA-GFP TGF-b/SMAD3 reporter, GFP fluorescence, 18 h; TGF-beta stimulated, 500 pg/mL final. Potency, µM (top dose mostly 46.1 µM), for the others: at the top dose activity, negative = inhibition, actives largely listed as inhibitors. 410,000 tested, 1.2% active. AID 588855; further: potency means the concentration at half of the fitted maximal effect; on the % scale 0 is the no-effect control and ±100 the full control effect; nearly all actives have a fitted effect of over 65% in size
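Cell-based qHTS in HEPG2 carrying a CAGA-GFP Smad reporter; compounds added before 500 pg/mL final TGF-beta, 18 h incubation at 37 degrees C, GFP fluorescence quantified per cell by imaging cytometry.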
ATXN viability – reduces viability in counter-screen for ATXN expression inhibitors; S2 cells (HEK-293 line with an ATXN2-luciferase reporter) viability, CellTiter-Fluor protease fluorescence, 24 h; AID 651635; Potency, µM (highest dose often 56.7 µM), hits mostly cytotoxic; 400,000 tested, 0.49% active; further: potency means the concentration at half of the fitted maximal effect; nearly all actives have a fitted effect of over 40% in size
* hit, by the source's call; i = inactive; ? = inconclusive; / = not tested or not shown; [ ] = another dose, or the depositor's remark. Unless noted, the call rests on the fitted dose curve; in most records, active means well fitted curve in the direction sought with a large enough effect; inconclusive means small, poorly fitted or top-dose-only effect, or another doubt; inactive means no such curve, though single readings can be large; an effect the other way counts as inactive or inconclusive.

SMILES	ATXN2 expr inh	IL-1B inflam inh	HepG2 tox	TGFb SMAD3 inh	ATXN viability
COc1ccc(S(=O)(=O)N2CCN(Cc3cccc(Cl)c3)CC2)cc1	-5.6%	-14.3	-15.4%	?	i
Cc1cc(NC(=O)CSc2nc(-c3ccc(Cl)cc3)cs2)no1	-22.8%	-18.4	-6.7%	1.0%	i
Cc1ccc(C(=O)N/N=C/c2ccc([N+](=O)[O-])s2)cc1	2.24µM*	-18.7	-29.1%	?	i
Cc1ccccc1OCC(=O)N/N=C/c1cn(Cc2ccccc2)c2ccccc12	-22.7%	29.8	-30.8%	8.91µM*	i
COc1ccc(NC(=O)Nc2cc(C(=O)NCc3ccc(C)cc3)ccc2N2CCCC2)cc1	-4.2%	/	-6.8%	5.3%	i
COc1ccc(OC)c(C(c2nnnn2CCc2ccccc2)N2CCN(c3ccccc3)CC2)c1 (stereo unspecified)	-4.9%	-85.1*	-22.4%	21.1%	i
CC(=O)Oc1ccc(C(=O)Cc2ccc3ccccc3n2)c(O)c1C	46.5%	4.2	-6.5%	-9.8%	i
Cc1ccc(CSc2ncc(Cl)c(C(=O)NCCc3ccc(S(N)(=O)=O)cc3)n2)cc1	-3.7%	/	-37.1%	?	i
O=[N+]([O-])c1ccc(CN2CCN(c3ccc([N+](=O)[O-])cc3)CC2)cc1	?	-53.6*	-19.0%	?	i
COc1cc(OC)nc(Nc2nc(C(N)Cc3ccc(C(F)(F)F)cc3)cs2)n1 (stereo unspecified)	?	-111.5*	10µM*	?	?
CCN(CC)c1cc(C)c2cc(NC(=O)/C=C/c3ccccc3OC(C)C)ccc2n1	-15.5%	/	-23.7%	?	?
CCC(=O)c1ccc(OCC(O)CNCc2ccc(F)cc2)cc1 (stereo unspecified)	-16.4%	-11.5	-39.5%	-12.8%	i
COc1ccc(S(=O)(=O)N2CCN(Cc3ccc(Cl)cc3)CC2)cc1	-14.1%	-64.6*	-27.3%	-26.0%	i
CCCCNc1c(-c2cccc(-c3cc(C(C)=O)cs3)c2)nc2cc(C)ccn12	22.4µM*	-79.5*	-27.4%	?	11.2µM*
CCn1c(=O)sc2cc(NS(=O)(=O)c3ccc(F)c(C)c3)ccc21	/	/	-28.5%	?	/
CCCCCCCCCCCCCCNCCO	3.6%	/	/	/	i
Cc1cc(SCc2sc(-c3ccc(C(F)(F)F)cc3)nc2C)ccc1OCC(=O)O	26.8%	/	/	/	/
COc1ccc(/C=C/C(=O)Nc2cccc(S(=O)(=O)NC3=NCCCCC3)c2)cc1	/	0.0	-13.6%	1.2%	i
C=CCC[C@@H](Cc1ccc(F)cc1)C(=O)OC[C@H]1CCCN1C(=O)[C@@H](CC=C)CC(=O)N[C@H](CO)Cc1ccccc1	?	-18.8	-20.1%	?	?
O=C(Nc1ccccc1)N1CCN(Cc2ccc(Cl)cc2)CC1	/	-9.9	-4.5%	0.9%	?
COc1cccc(-c2sc3ccccc3c2-c2ccc(OCCN3CCCC3)cc2)c1	28.2µM*	-22.7	20µM*	?	?
COc1ccc(/C=C/C(=O)c2ccc(O)cc2)cc1	36.5%	-80.1*	-24.0%	-2.3%	i
CC(C)CN(C(=O)COC(=O)C12CC3CC(CC(C3)C1)C2)c1c(N)n(Cc2ccccc2)c(=O)[nH]c1=O	14.1µM*	2.9	2.9%	2.5%	22.4µM*
Oc1ccc(NC(=S)Nc2ccc(F)cc2)cc1	/	-1.1	0.6%	2.8%	i
COC(=O)COc1ccc(C2NC(=O)NC(c3ccccc3)=C2C(C)=O)cc1Br (stereo unspecified)	-12.5%	-71.2*	-61.0%	?	?
SMILES	ATXN2 expr inh	IL-1B inflam inh	HepG2 tox	TGFb SMAD3 inh	ATXN viability
O=C1NC(Cc2ccc(O)cc2)c2nc3ccc(F)cc3c(=O)n2-c2cc3ccccc3cc21 (stereo unspecified)	?	-18.2	-28.0%	?	14.1µM*
Cc1cc(C)c(S(=O)(=O)NCCc2sc3nc(-c4ccc(F)cc4)nn3c2C)c(C)c1	/	/	-49.6%	11.2µM*	/
C=C1C(=O)C23C(O)C1CCC2C12CCCC(C)(COC(C)=O)C1C(O)C3(O)OC2 (stereo unspecified)	?	0.0	3.16µM*	2µM*	7.08µM*
Cc1cc(C)c2c(-n3cccc3)c(C(=O)NCCc3ccc(Cl)cc3)sc2n1	/	/	1.5%	-11.7%	/
COc1cccc(-c2cc3c(c(OC)c2)OCCN(Cc2cccn2-c2ccccn2)C3)c1	/	/	/	/	i
O=C(Oc1ccc(N2C(=O)C3C4CCC(C4)C3C2=O)cc1)c1ccco1 (stereo unspecified)	-1.0%	42.4	-2.5%	-3.6%	i
Cn1cc(-c2cnn3c(N)c(Br)c([C@H]4CCCNC4)nc23)cn1	0.385µM*	/	/	/	/
COc1ccc(NC(=O)/C=C/c2ccc(OC(F)F)cc2)cn1	-22.7%	-53.9*	5.1%	23.7%	i
Cc1ccc(S(=O)(=O)N(CC(O)Cn2c3ccccc3c3ccccc32)c2cccc(C(=O)N(C)C)c2)cc1 (stereo unspecified)	?	/	-24.3%	?	?
Cc1ccccc1Nc1nc(N2CCOCC2)nc(N2CCOCC2)n1	-21.2%	-55.4*	-20.0%	-11.6%	i
Cc1ccc(NC(=O)c2cc(-c3ccccc3)n[nH]2)cc1	32.5%	-74.7*	1.5%	-1.4%	i
O=C(COc1ccc2ccccc2c1CN1CCOCC1)N1CCc2ccccc21	-17.5%	-73.9*	12.6µM*	?	i
COc1ccc(OC)c(C(Cc2ccnc3ccccc23)Cc2ccnc3ccccc23)c1	/	/	-97.0%	?	/
COC(=O)c1ccc(Cn2c(C)c(C(=O)NCc3ccc(C#N)cc3)sc2=O)o1	-10.1%	-16.7	0.0%	-10.0%	i
CC(NC(=O)CSC1=NCCS1)c1ccccc1 (stereo unspecified)	5.5%	-55.1*	18.7%	?	i
O=C(CCl)N(c1ccccc1)C1CCCCC1	?	-101.2*	17.8µM*	?	?
Cc1oc(-c2ccc(Cl)cc2)nc1CN1CCCC(C(=O)NCCc2ccccc2)C1 (stereo unspecified)	-2.2%	/	-20.6%	7.08µM*	?
COc1ccc(CC(N)c2csc(NC(=O)c3ccccc3OC)n2)cc1 (stereo unspecified)	22.4µM*	-7.4	-49.1%	-21.0%	?
CC(CCc1ccc2c(c1)OCO2)NN (stereo unspecified)	15.9%	/	/	/	i
C#CCOCCOCCOCCNc1nc(N2CCN(C(=O)CCCCCCCCCCNC(=O)[C@@H](CCSC)n3cc(CCO)nn3)CC2)nc(N2CCN(C(=O)CCCCCCCCCCNC(=O)[C@H](CCCN=C(N)N)n3cc(C[C@@H](C)CC)nn3)CC2)n1	?	-99.7*	-80.3%	?	15.8µM*
COc1cc(OC)cc(-c2ccc3ncc4ccc(=O)n(-c5ccc(N6CCNCC6)c(C(F)(F)F)c5)c4c3c2)c1	19.3µM*	/	/	/	/
N#C/C(=C\c1ccccc1C(F)(F)F)C(=O)Nc1ccccc1	1.6%	-69.7*	-27.7%	-11.5%	i
